This is a sample that favours compounds with a hit; in the whole collection about 7.2% have one here.
Efflux pump mplx: inhibitors of Candida efflux pumps in yeast, primary screen, S. cerevisiae, Nile Red, multiplex; S. cerevisiae Candida pump triplex; inhibition, % at 10 µM; actives 0.44% (n = 330,000); AID 485275, 2010;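 active means plate passing quality check with inhibition over a set limit, or well fluorescence over plate mean plus 4 SD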;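 further: Nile Red retained in pooled yeast measured as flow cytometry median fluorescence; higher means more Nile Red kept so more efflux inhibition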
Mot1-301 SUMO: yeast Mot1-301 growth rescue at high temperature, primary screen, SUMOylation pathway inhibitor project, S. cerevisiae, ATP luminescence, 38.5C; growth rescue, % at 18.8 µM; actives 1% (n = 320,000); S. cerevisiae Mot1-301 growth rescue; percent above DMSO median, 100 means doubled;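 active means every valid replicate shows activation above 250% relative to neutral control wells; inactive means the rest, any valid replicate at or below 250%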
A1 inh: caspase 3/7 activation in MEF A1-2A-BIM cells, primary screen, A1 inhibitor project, cell-based, luminescence, HTS; Caspase-Glo 3/7 luminescence, 3 h; percent of clofoctol response, vehicle zero; AID 2462, 2010; caspase activation, % (concentration not given with the values); actives 0.066% (n = 330,000);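 active means over half of replicate activation scores above 10%, or exactly half above 10 with the replicate mean above 10; inconclusive means replicate mean below 10 yet half the replicates above 10; inactive means over half of replicates below 10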
ALR H2O2 inh: inhibitors of human ALR sulfhydryl oxidase, primary screen, biochemical, H2O2 detection, HRP-luminol luminescence, single point; purified ALR, DTT oxidation; inhibition, % (concentration not given with the values); actives 3.8% (n = 290,000); AID 485317, 2010;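 active means mean replicate inhibition above about 79%, with every replicate also reaching it, limit read from the data; inconclusive means only one of the two criteria met; inactive means mean below limit and not every replicate reaching it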
Target sequence (P55789 whole entry, looked up): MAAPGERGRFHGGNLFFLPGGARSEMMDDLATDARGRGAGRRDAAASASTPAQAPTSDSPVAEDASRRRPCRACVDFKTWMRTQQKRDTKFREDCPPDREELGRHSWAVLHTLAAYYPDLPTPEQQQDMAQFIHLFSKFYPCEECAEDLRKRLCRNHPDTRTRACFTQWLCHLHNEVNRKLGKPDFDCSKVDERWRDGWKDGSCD
AHR activator: AHR activators, primary screen, cell-based, luminescence, luciferase reporter, human; Aryl hydrocarbon receptor (Homo sapiens), P35869; AHR-responsive luciferase reporter cells; activation, % at 5 µM; actives 2.5% (n = 320,000); in the data active means activation above about 47%
VLA-4 inh: inhibition in human VLA-4 binding assay, primary screen, VLA-4 allosteric modulator project, MLPCN library, flow cytometry, VLA-4 expressing cells. Integrin alpha-4 (Homo sapiens), P13612. ligand binding flow cytometry. inhibition, % (about 7 µM as worked out from the volumes in the protocol). actives 0.2% (n = 330,000). AID 2557, 2010; in the data active means inhibition above about 50%
Each line names hits and unclear results; the compound was inactive in the other large screens.

Cc1ccc(S(=O)(=O)/C=C/c2ccccc2)cc1	none
COc1ccc(OC)c(/C=N\NC(=O)c2c(C)nc3cc(C)ccn23)c1	none
COCC(=O)N(Cc1cc2cc(C)ccc2[nH]c1=O)c1cccc(C)c1C	ALR H2O2 inh 82
Cc1cccc(N2CCN(c3ccc(NC(=O)/C=C(/C(=O)O)c4ccccc4)cc3)CC2)c1	ALR H2O2 inh 96
CCc1cc(/C(Cc2cscn2)=N\O)c(O)cc1O	none
O=C(Nc1ccccc1OC(F)F)C1CC(=O)N(Cc2ccccc2)C1 (stereo not drawn)	none
COc1ccc(-c2nc(CS(=O)CC(=O)NC3CCC(C)CC3)c(C)o2)cc1OC (stereo not drawn)	ALR H2O2 inh 99
COc1ccc(N2CCN(CCNC(=O)Nc3ccc([N+](=O)[O-])cc3OC)CC2)cc1	ALR H2O2 inh 89 (no result: AHR activator)
Nc1nc(-c2ccc(Br)cc2)cs1	none
N#CC1=C(N)NC(SCC(=O)Nc2ccccc2)=C(C#N)C12CCCC2	ALR H2O2 inh 95, AHR activator 71
CC(C)c1ccc(NC(=O)CSc2nc(-c3ccccc3F)nc3nc[nH]c23)cc1	none
COc1cc(/C=C2/C(=N)N3C(=NC2=O)SN=C3S(C)(=O)=O)ccc1OS(=O)(=O)c1ccc(C)cc1	none
CCN(CC)c1ccc(/C=N/NC(=O)OC)c(O)c1	ALR H2O2 inh 98.5
NNC(=S)Nc1ccc(S(=O)(=O)N2CCCCC2)cc1	none
Cc1ccccc1S(=O)(=O)N(CC(O)CN1CCCCC1)c1ccccc1 (stereo not drawn)	A1 inh inconclusive
Cc1ccc(Cn2c(C(C)Nc3nc(-c4ccc(F)cc4)cs3)nc3cc(Cl)c(Cl)cc32)cc1 (stereo not drawn)	AHR activator 58.8
COc1ccccc1C(=O)NC(=S)NNC(=O)c1sc2ccccc2c1Cl	none
Nc1ccc(C#Cc2c(-c3ccsc3)oc3ccc(N4CCOCC4)cc23)cc1	AHR activator 70.3
COc1ccc(NC(=O)c2ccc(NC(=O)CSc3nc(N)cc(=O)[nH]3)cc2)cc1	none
CC(=O)Oc1ccc(/C=N/NC(=O)C2CCCN2S(=O)(=O)c2ccc(Cl)cc2)cc1 (stereo not drawn)	ALR H2O2 inh 100
Cc1cc(C)c(S(=O)(=O)N(C)CC(N)=O)c(C)c1	none
OC(CN1CCOCC1)CN(c1ccccc1)c1ccccc1 (stereo not drawn)	ALR H2O2 inh 99.1
COc1cccc(-c2nc(CS(=O)CC(=O)NC3CCCC3)c(C)o2)c1 (stereo not drawn)	ALR H2O2 inh 99 (no result: A1 inh)
Clc1ccccc1CN1CCc2sccc2C1	none
COc1ccc(CCN2C(=O)CC(NNC(=O)c3cccc(O)c3)C2=O)cc1 (stereo not drawn)	ALR H2O2 inh 95.0
O=C(Nc1nnc(C2CCCCC2)s1)c1cccs1	AHR activator 76.5
CCCCCN(C(=O)CCC(=O)OC(C)C(=O)NCc1ccccc1)c1c(N)n(CCCC)c(=O)[nH]c1=O (stereo not drawn)	none
O=C1CCCC2=C1C(c1ccc(O)c(O)c1)Nc1ccc3ncccc3c12 (stereo not drawn)	ALR H2O2 inh 99
COC(=O)c1sccc1NS(=O)(=O)c1ccccc1	none
CC(=O)OCc1ccccc1Sc1ccccc1C(=O)NCc1ccccc1	none
CS(=O)(=O)N1CCC(C(=O)NCc2ccc(Cl)cc2Cl)CC1	none
COc1ccc2cc(CCOC3CCCCO3)ncc2c1 (stereo not drawn)	none
Cc1ccc(/C([O-])=C(/C(=S)NCc2ccc3c(c2)OCO3)[n+]2ccc(N(C)C)cc2)c(C)c1	none
CC(=O)c1nn(-c2ccc(Cl)cc2)c(=O)[nH]c1=O	none
CC(C)c1cccc(C(C)C)c1OC(=O)[C@H]1OC(c2ccc(Br)cc2)=C[C@@H]1c1ccc(Br)cc1	Efflux pump mplx 0.8
CC1CC(C)CN(S(=O)(=O)c2ccc(C(=O)OCC(=O)NCCN3C(=O)CSC3=O)cc2)C1 (stereo not drawn)	none
O=C(NNC1=Nc2cc([N+](=O)[O-])ccc2OC1)c1ccccc1Cl	none
C=C(C)CCC1(C)NC(=O)N(c2ccccc2)N1 (stereo not drawn)	none
Cc1ccc(OCCn2c(=O)cnc3ccccc32)cc1	none
O=C1CNC(=S)N1c1nc2ccccc2s1	ALR H2O2 inh 95

Source: PubChem BioAssay
